Compound activity from PubChem BioAssay.
PLK1 PBD block = qHTS for Inhibitors of PLK1-PDB (polo-like kinase 1 - polo-box domain): Primary Screen; Serine/threonine-protein kinase PLK1 (Homo sapiens), P53350; Plk1 PBD binding of FITC phosphopeptide, fluorescence polarization; Potency, µM, for the others: max response, negative = inhibition, hits mostly inhibitors; actives 2.8% (n = 360,000); AID 720504, 2013; also: potency is read from the fitted curve at half-maximal effect; series mostly up to about 57 µM; % is scaled to controls: 0 for no effect and ±100 for the full control effect; nearly all actives have a fitted effect of over 65% in size
Rango-impB inh = qHTS Assay for Inhibitors of Rango (Ran-regulated importin-beta cargo) - Importin beta complex formation | Rango CFP/YFP FRET sensor + importin beta, 45 min | actives 0.031% (n = 340,000) | Importin subunit beta-1 (Homo sapiens), Q14974 | Potency, µM (highest dose often 92.2 µM), without a hit: at the top dose inhibition of complex formation | AID 540263, 2011; calls by dose curve;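 also: potency is read from the fitted curve at half-maximal effect; 0% = DMSO wells and 100% = buffer wells lacking importin beta; nearly all actives have a fitted effect of over 15% in size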
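FRET biosensor Rango (snurportin 1 IBB between N-terminal EYFP and C-terminal Cerulean), 50 nM in PBS/1 mM DTT/0.02% Tween-20/0.1% BSA, preincubated 5 min RT with compound; 0.125 microM importin beta added, 45 min RT, CFP/YFP FRET ratio read.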
KAT2A inh = qHTS Assay for Inhibitors of GCN5L2 | Histone acetyltransferase KAT2A (Homo sapiens), Q92830 | GCN5L2 HAT assay, ThioGlo1 CoA-SH fluorescence | Potency, µM (highest dose often 58.9 µM), without a hit: top-dose activity change, negative = inhibition, most hits filed as inhibitors | actives 0.21% (n = 390,000) | AID 504327, 2011; also: potency is read from the fitted curve at half-maximal effect; % is scaled to controls: 0 for no effect and ±100 for the full control effect
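GCN5L2 (20nM final) in 50mM HEPES, 0.1mM EDTA pH 7.5, 0.01% Tween-20 was preincubated 15 min at room temperature with compound, then given ThioGlo1 (50uM), H3(1-25) peptide (75uM) and acetyl-CoA (70uM); CoA-thiol fluorescence (Ex340/Em540) was read at 0 and 20 min.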
Rango release inh = qHTS Assay for Inhibitors of RanGTP induced Rango (Ran-regulated importin-beta cargo) - Importin beta complex dissociation; actives 0.071% (n = 340,000); Biochemical FRET Rango-importin beta, RanGTP-induced dissociation; Potency, µM (top dose mostly 46.1 µM), for the others: at the highest dose activity change, negative = inhibition; AID 540253, 2011; Snurportin-1 (Homo sapiens) + GTP-binding nuclear protein Ran (Homo sapiens) + Importin …; calls by dose curve; also: potency is read from the fitted curve at half-maximal effect; % of control where 0% means no effect; nearly all actives have a fitted effect of over 45% in size
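Two FRET readings bracket the reaction: one 5 min after compound meets Rango–importin beta, another 45 min after RanGTP-RCC1 (0.6 uM Ran, 0.2 uM RCC1, 2 mM GTP) is added. Only the second defines inhibition.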
VDR inhibitor = Inhibitors of the vitamin D receptor (VDR): qHTS; VDR-SRC2-3 peptide fluorescence polarization, 2 h; Potency, µM, without a hit: max response, negative = inhibition, hits mostly inhibitors; actives 0.93% (n = 400,000); AID 504847, 2011; also: potency is read from the fitted curve at half-maximal effect; % is scaled to controls: 0 for no effect and ±100 for the full control effect
Target sequence (P11473 whole entry, looked up): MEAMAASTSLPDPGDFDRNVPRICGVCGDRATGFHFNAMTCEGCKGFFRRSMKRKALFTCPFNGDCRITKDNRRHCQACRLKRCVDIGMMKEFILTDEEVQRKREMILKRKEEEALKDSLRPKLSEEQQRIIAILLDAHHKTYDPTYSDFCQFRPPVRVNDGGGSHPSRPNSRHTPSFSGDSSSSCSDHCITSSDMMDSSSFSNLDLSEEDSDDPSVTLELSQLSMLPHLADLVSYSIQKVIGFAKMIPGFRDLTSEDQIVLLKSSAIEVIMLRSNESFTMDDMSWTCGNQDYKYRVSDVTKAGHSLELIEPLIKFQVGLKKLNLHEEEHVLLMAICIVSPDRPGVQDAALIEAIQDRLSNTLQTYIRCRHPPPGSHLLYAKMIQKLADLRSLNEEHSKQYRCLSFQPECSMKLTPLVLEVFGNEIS
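VDR–SRC2-3 interaction, FP format. Cmpds 23 nl via pintool, brief spin, 2 h ambient incubation.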
PI5P4K alpha inh = qHTS for Inhibitors of phosphatidylinositol 5-phosphate 4-kinase (PI5P4K); Phosphatidylinositol 5-phosphate 4-kinase type-2 alpha (Homo sapiens), P48426; PI5P4Kalpha enzyme, ADP-Glo luminescence, 60 min; hits give low values; max response, %; actives 1.2% (n = 330,000); active = max response of -50% or lower; inconclusive = between -30% and -50%; inactive = -30% or higher; also: value at the top dose of about 77 µM; % is scaled to controls: 0 for no effect and ±100 for the full control effect
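ADP-Glo luminescence end-point read after a 60 min room-temperature kinase reaction of PI5P4Kalpha plus substrate, initiated with ATP at 5 microM final. Buffer: 0.038 M HEPES pH 7.4, EGTA, 0.1% CHAPS, 5% DMSO.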
ADP-Glo interf = qHTS for Inhibitors of PI5P4K: ADP-Glo counter assay | shares compounds with PI5P4K alpha inh | AID 743285, 2014 | Potency, µM (top dose mostly 76.9 µM), for the others: at the top dose activity change, negative = inhibition, hits mostly inhibitors | ADP-Glo detection counter-screen, luciferase luminescence, no enzyme | 1,100 tested, under 10 active
The depositor's hits bear a star; ? = inconclusive; nt = no result shown. This is a sample that favours compounds with a hit; in the whole collection about 3.6% have one here. Unless noted, calls follow the shape of the dose curve; as a rule, active = well fitted curve in the direction sought with a large enough effect; inconclusive = small, poorly fitted or top-dose-only effect, or another doubt; inactive = no such curve, though single readings can be large; an effect the other way counts as inactive or inconclusive.

SMILES	PLK1 PBD block	Rango-impB inh	KAT2A inh	Rango release inh	VDR inhibitor	PI5P4K alpha inh	ADP-Glo interf
Cc1c(C(=O)O)cccc1-c1ccc(/C=C2\SC(=O)NC2=O)o1	-19.1%	?	-5.8%	?	-9.6%	-56.5*	-3.8%
Cc1cccc(-c2noc(CN(C(=O)c3ccc(C)c(C)c3)C(C)C)n2)c1	nt	nt	-13.4%	nt	?	nt	nt
Cc1ccc(C)c(NC(=O)CN(C)C(=O)c2cccc(-n3cccc3)c2)c1	?	?	-16.7%	4.6%	-9.0%	-60.0*	-1.0%
CCc1ccc(C2c3c(-c4ccccc4O)n[nH]c3C(=O)N2Cc2cccnc2)cc1 (stereo not drawn)	nt	nt	-0.5%	nt	9.5%	nt	nt
Cc1cc(NC(=O)c2sc(Nc3cccc(C(F)(F)F)c3)nc2N)no1	-0.8%	?	-12.4%	-20.9%	-3.5%	-66.8*	1.6%
COc1ccc2c(CC(=O)N3CCN(S(=O)(=O)c4ccc(F)cc4)CC3)coc2c1	-12.4%	-1.0%	-8.1%	-10.9%	-9.7%	-52.6*	1.5%
Cc1cccc(-n2c(SCC(N)=O)nc3c(c2=O)C2(CCCC2)Cc2ccccc2-3)c1	-10.5%	-0.2%	-11.4%	5.5%	-6.3%	-56.2*	-4.1%
CC(Sc1nc(-c2ccccc2)cc(C(F)(F)F)n1)C(=O)N1CCCC1 (stereo not drawn)	-3.3%	-2.6%	-7.8%	-3.9%	-7.2%	-6.3	nt
COc1ccccc1N1CCN(C(=O)CCn2cnc3onc(-c4ccc(F)cc4)c3c2=O)CC1	nt	nt	27.7%	nt	12.3%	nt	nt
Cc1ccccc1CS(=O)(=O)Cc1ccc(C(=O)NCCc2ccc(Cl)cc2)o1	nt	nt	-1.2%	nt	8.8%	nt	nt
CCn1cc(C(=O)N2CCN(c3cccc(C)c3C)CC2)c(=O)c2ccc(C)nc21	-5.9%	-0.4%	10.8%	-10.5%	-0.7%	-72.6*	-6.5%
Nc1nc(N)c2cc(Sc3ccc4ccccc4c3)ccc2n1	1.4%	1.1%	-5.0%	-7.5%	13.1%	-50.9*	-0.2%
CCc1ccc(NC(=O)c2nnn(Cc3cccc(C(F)(F)F)c3)c2N)cc1	nt	nt	-5.2%	nt	-4.8%	nt	nt
O=C(c1ccco1)N1CCN(c2ncnc3c2[nH]c2ccc(Br)cc23)CC1	-18.6%	-1.9%	-8.9%	5.1%	22.1%	-50.1*	9.6%
COc1ccccc1NCCC(=O)OCC(=O)NCc1ccco1	-18.7%	-1.6%	-16.4%	-6.9%	9.2%	-59.5*	0.0%
Nc1c(C(=O)O)cnc2c(-c3ccc(Cl)cc3)cnn12	?	4.8%	-4.1%	6.9%	-0.7%	-84.0*	-1.5%
Cc1cc(C)c(NC(=O)C2CCN(c3nnc(C)c4c(C)n(-c5ccccc5)nc34)CC2)c(C)c1	nt	nt	-14.6%	nt	0.5%	nt	nt
Cc1c(-c2cc(C(=O)O)on2)cnn1C	-12.0%	-2.3%	-3.4%	12.8%	-12.1%	-50.8*	-10.4%
COc1cccc(Cn2c(=O)c(-c3ccc(F)c(F)c3)nc3cncnc32)c1	nt	nt	-21.1%	nt	-9.0%	nt	nt
